A number with no mark means an inactive call.
System: Falciformispora senegalensis CBS197.79
Assay: growth relative to untreated control; higher = less inhibition, active = 20 or less
Conditions: 100 µM
Outline: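 In 96-well plates, suspended hyphal fragments of M. mycetomatis MM55 or F. senegalensis CBS197.79 were exposed to compound at 100 or 25 µM for 7 days at 37 °C. The suspension medium was colourless RPMI 1640 with L-glutamine and MOPS, adjusted to 68–72% transmission at 660 nm. Viability was measured with MTS (2 h, 490 nm) or resazurin (600 nm). Growth means metabolic activity compared with the untreated growth control after blank correction of both with medium plus dye.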

Compound	growth [%]
COC(C)(C)CCCC(C)C/C=C/C(C)=C/C(=O)OC(C)C (configuration not stated)	97.8
CC1(Nc2ncc3nc(Nc4cc(Cl)cc(C(F)(F)F)c4)n(C4CCNC4)c3n2)CC1 (configuration not stated)	52.1
CC(C)Nc1cc2c(cn1)nc(Nc1cc(Cl)cc(C(F)(F)F)c1)n2C1CCNC1 (configuration not stated)	28.6
CCc1nn(C)c(C(=O)NCc2ccc(Oc3ccc(C)cc3)cc2)c1Cl	79.9
N#Cc1nn(-c2c(Cl)cc(C(F)(F)F)cc2Cl)c(NCc2ccccn2)c1SC(F)F	101
CCS(=O)c1c(C#N)nn(-c2c(Cl)cc(C(F)(F)F)cc2Cl)c1N (configuration not stated)	83.7
CCOP(=S)(OCC)Oc1cc(C)nc(C(C)C)n1	88.9
CN/C(=N/CC1CCOC1)N[N+](=O)[O-] (configuration not stated)	92.9
Cc1nc(N(C)C)nc(OC(=O)N(C)C)c1C	87.9
CC1(C)CNC(=NN=C(C=Cc2ccc(C(F)(F)F)cc2)C=Cc2ccc(C(F)(F)F)cc2)NC1	107
N#CCNC(=O)c1cnccc1C(F)(F)F	87.5
CC[C@H](C)[C@H]1O[C@]2(C=C[C@@H]1C)C[C@@H]1C[C@@H](C/C=C(\C)[C@@H](O[C@H]3C[C@H](OC)[C@@H](O[C@H]4C[C@H](OC)[C@@H](O)[C@H](C)O4)[C@H](C)O3)[C@@H](C)/C=C/C=C3\CO[C@@H]4[C@H](O)C(C)=C[C@@H](C(=O)O1)[C@]34O)O2.CO[C@H]1C[C@H](O[C@H]2[C@H](C)O[C@@H](O[C@@H]3/C(C)=C/C[C@@H]4C[C@@H](C[C@]5(C=C[C@H](C)[C@@H](C(C)C)O5)O4)OC(=O)[C@@H]4C=C(C)[C@@H](O)[C@H]5OC/C(=C\C=C\[C@@H]3C)[C@]54O)C[C@@H]2OC)O[C@@H](C)[C@@H]1O	90

From the supplement of paper PMC11172423
